In PubChem BioAssay AID2315 (National Center for Advancing Translational Sciences (NCATS), 2010) one finds inhibition data, which are given here for 65 molecules.

SMILES strings stand for the structures. In all, about 290,000 compounds went through this assay and about 27,000 (9.3%) were called active. Shown is part of a subset that was picked to be rich in actives. A number with no mark means an inactive call. No stated cut-off is given here; in the data, active means inhibition mostly above about 28% (no sharp cut-off); inactive means mostly below about 43%.

The nature of the assay: A qHTS for Small Molecule Inhibitors of Shiga Toxin. Further: 0% is about no effect. The following applies: Vero cells, Shiga toxin protein synthesis inhibition reporter; at 38.7 µM, active compounds read high.
A word on the inhibition: it is the drop in the measured response relative to a control, in per cent. Take `CCOC(=O)Cc1csc(NC(=O)Nc2ccccc2)n1`: the inhibition is 46.4%.

On to `CCOC(=O)c1c(NC(=O)/C=C/c2ccco2)sc(C)c1C`, for which the inhibition was -12.1%. The same measure for `CN(c1ccccc1)S(=O)(=O)c1ccc(C(=O)NCCc2ccccc2)cc1`: 50.1% (active); for `CCN(CC(=O)Nc1ccc(C)c(S(=O)(=O)N(C)C)c1)Cc1ccccc1`: 12.4%. For `O=C(N/N=C/c1c(Cl)[nH]c2ccccc12)c1sc2ccccc2c1Cl` the value was -0.233%. The same measure for `CC(C)CC(CC(C)C)=NNC(=O)c1ccc(CSc2nncn2C)cc1`: 16%.

In the case of `Cc1nonc1NC(=O)c1ccccc1Br`, the inhibition was 30.3%. Take `CNC(=O)n1ccc(C(=O)N2CCCCC2)n1`: the inhibition was -5.37%. Consider `COCC(C)NC(=O)c1ccc(Cl)c(Cl)c1` (stereo not given), for which the inhibition is -2.73%. Consider `O=C(NCCCN1CCCC1=O)C(=O)NCC1OCCN1S(=O)(=O)c1ccc(Br)cc1` (stereo not given), for which the inhibition was 22.9%. The same measure for `Cc1cc(C)nc(NS(=O)(=O)c2ccc(N3C(=O)C4CCCCC4C3=O)cc2)n1` (stereo not given): -4.6%. For `CN1CCN(c2ccc(NC(=O)c3ccccc3)cc2)CC1` the value was 47.5% (active); for `Cc1ccc(NC(=O)NCC(c2cccnc2)N2CCOCC2)cc1` (stereo not given), -5.81%; for `CCOc1ccccc1NC(=O)Cn1ncc2ccc([N+](=O)[O-])cc21`, -3.64%. For `CC(C)c1ccc(NC2CCCN(C(=O)c3ccncc3)C2)cc1` (stereo not given) the value was -8.11%.

`O=C(NCCc1ccccc1)Oc1ccc(Cl)cc1`: the inhibition was 62.7% (active). For `Cc1ccc(C(=O)Nc2ccc(NC(=O)c3cccs3)cc2)c(C)c1` the value was 2.76%.

Take `CCOC(=O)c1c(NC(=O)c2ccc(S(=O)(=O)N(C)CC3CCCO3)cc2)sc2c1CC(C)(C)NC2(C)C` (stereo not given): the inhibition is -9.62%. For `C=CCn1c(C23CC4CC(CC(C4)C2)C3)n[nH]c1=S` the value was -6.65%; for `Cc1cc(C(=O)N/N=C/c2ccccn2)c2ccccc2n1`, -6.51%; for `CC(C)c1ccc(S(=O)(=O)N2CCN(C(=O)c3ccc(N4CCCC4)c([N+](=O)[O-])c3)CC2)cc1`, 25.8%. The same measure for `COCC1CCCN(Cc2cn[nH]c2-c2cc3ccccc3o2)C1` (stereo not given): 56.9%. The same measure for `NS(=O)(=O)c1ccc(CCNS(=O)(=O)c2cccc3cccnc23)cc1`: -5.83%. On to `Cc1ccc(OCCOc2cccc(/C=N/NC(N)=O)c2)cc1`, for which the inhibition is 56.6% (active). For `O=C(CNCc1ccc(F)cc1)Nc1ccccc1-c1ccccc1` the value was -4.12%. For `CCCc1nnc(NC(=O)CCC(=O)NC2CC2)s1` the value was -4.93%. In the case of `C=CCC1(CC=C)CCCN1C(=O)c1cc(COc2ccc(-n3cncn3)cc2)on1`, the inhibition was 40.9%.

`COCCCNC(=S)N1CCN(c2nc(-c3cccc(OC)c3)cs2)CC1`: the inhibition is 21.1%. Regarding `Fc1cccc(Cl)c1CSc1ccc(-c2ccco2)nn1`, the inhibition is 89% (active). For `Cc1nnc(NC(=O)Nc2ccc(Cl)c(Cl)c2)s1`, the inhibition was -3.3%. The same measure for `COC(=O)c1cc(S(=O)(=O)Nc2ccc(C)c(F)c2)c[nH]1`: 9.13%. With `CCc1c(C)nc2cc(-c3cccs3)[nH]n2c1=O`, the inhibition was 153% (active). Turning to `Cn1c(CNc2nc(-c3ccccc3)cs2)nnc1SCC(=O)c1ccccc1`, the inhibition was -0.789%. The same measure for `COc1ccc(/C=N/NC(=O)c2ccccc2)cc1OS(=O)(=O)c1ccccc1`: 59.1% (active); for `O=C(Nc1ccccc1)C1CCN(C(=O)c2ccc(Br)cc2)CC1`: 6.29%. For `O=C(CSc1nnc(-c2ccncc2)o1)NCc1ccc(Cl)cc1` the value was -9.29%. Regarding `COc1cccc(-n2c(=S)sc3c(=O)n(-c4ccccc4OC)c(SCC4OCCO4)nc32)c1`, the inhibition is -11.3%. For `COc1cccc(-c2nc(CS(=O)CC(=O)NCc3ccc(F)cc3)c(C)o2)c1` (stereo not given) the value was -9.69%; for `CC(=O)NCCC(=O)Nc1nc(C)c(Cc2ccc3c(c2)OCO3)s1`, 13.3%; for `N/C(=N\OC(=O)Cc1ccccc1[N+](=O)[O-])c1ccc(Br)cc1`, 49%. The same measure for `O=C(NC1=NCCS1)c1ccc(Cl)s1`: 149% (active); for `Cc1cccc(OCCC(=O)Nc2ccccc2C(N)=O)c1`: 5.43%; for `COc1cc2c(cc1/C=C1/NC(=O)N(c3ccccc3)C1=O)OCO2`: 24.2%. As to `O=C(Nn1cnc2ccccc2c1=O)c1ccc(F)cc1Cl`, the inhibition was 71.8% (active). With `COc1ccc(-c2cc(C(=O)N3CCN(Cc4ccc5c(c4)OCO5)CC3)on2)cc1OC`, the inhibition is -5.83%. As for `O=C(N/N=C/c1c(O)n(C2CC2)c(=S)[nH]c1=O)c1ccccc1`, the inhibition was 84.6% (active). In the case of `CC(=O)C(C)n1cnc2scc(-c3ccc(C)cc3)c2c1=O` (stereo not given), the inhibition was -5.64%. In the case of `CCOC(=O)C1CCN(C(=O)CN2C(=O)c3cccnc3Oc3ccc(C)cc32)CC1`, the inhibition is -9.03%. For `CN(C(=O)C1CCOC1)c1nnc(-c2cccnc2)s1` (stereo not given) the value was 22% (active). Take `Cc1ccc(Oc2nc(-c3ccccn3)nc3ccccc23)cc1`: the inhibition is 57.7% (active).

For the molecule `Cc1cc(S(=O)(=O)NC2CCCC2)ccc1-n1cnnn1`, the inhibition was -8.85%. Take `COc1ccc(NC(=O)c2cccc3c2C(=O)N(CC2CCCO2)C3)cc1OC` (stereo not given): the inhibition was 3.68%. Consider `CC1(C)Cc2ccccc2-c2[nH]c(=S)[nH]c(=O)c21`, for which the inhibition is -5.22%. Regarding `CC1CC(C)CN(CCOc2cccc3ccccc23)C1` (stereo not given), the inhibition was -12.3%. The same measure for `COc1cc(/C=C2\SC(=O)NC2=O)ccc1OCc1ccc(Cl)nc1`: -5.05%. In the case of `CC1CN(C(=S)Nc2cccc(F)c2)CC(C)O1` (stereo not given), the inhibition is -2.89%. For `Cc1nc(NC(=O)C2CCCCC2)sc1C`, the inhibition is 61.6% (active). For the molecule `CCc1ccc(OCC2c3cc(OC)c(OC)cc3CCN2C(C)=O)cc1` (stereo not given), the inhibition was -3.8%. In the case of `O=C(Nc1ccc2c(c1)C(=O)OC2)Nc1cccc2ccccc12`, the inhibition is 12.8%. Turning to `O=C(Nc1ccccc1C(=O)O)c1ccc(N2C(=O)C3CC=CCC3C2=O)cc1` (stereo not given), the inhibition is 21.8%.

Consider `CC(C)=CCCC(C)CN1CCC(n2nccc2NC(=O)c2ccccc2)CC1` (stereo not given), for which the inhibition was -5.43%. With `O=C(NCC1CCCO1)/C(=C/c1ccc(Cl)cc1)NC(=O)c1ccccc1` (stereo not given), the inhibition was -1.77%. With `Cc1cccc(OC(=O)c2sc3ncn(C)c(=O)c3c2C)c1`, the inhibition is 67.1% (active).

Regarding `Clc1ccc(N/N=C/c2cccs2)nn1`, the inhibition is 122% (active). In the case of `C=CCn1c(SCC(=O)NCC2CCCO2)nc2sc(C)c(C)c2c1=O` (stereo not given), the inhibition was -9.53%.
